# Reference: PubChem BioAssay (NCATS)
# Where “and” joins values, the source holds several entries; their conditions need not be identical. Equal entries are not always repeated. Inconclusive results are not listed. Where a call stands in place of a potency, no number is given. Calls of active or inactive are those of the source. Unless noted, calls follow the shape of the dose curve; as a rule, active = well fitted curve in the direction sought with a large enough effect; inconclusive = small, poorly fitted or top-dose-only effect, or another doubt; inactive = no such curve, though single readings can be large; an effect the other way counts as inactive or inconclusive.
# Legend:
# [1] = Cell Viability - NIH 3T3 (AID 541); conditions: NIH 3T3 cell viability, qHTS; activity change, negative = cytotoxicity: at 92.2 µM (top of the series);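 also: cells exposed to compound for 40 hours; nearly all actives have a fitted effect of over 25% in size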
# Outline: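 AC50 values reflect concentration-dependent loss of intracellular ATP in NIH 3T3 cells after 40 hr treatment in complete culture medium, quantified by luciferase-based luminescence.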
# [2] = Cell Viability - LYMP1-003 - Assay at 40 hr (AID 964); also: nearly all actives have a fitted effect of over 60% in size
# Outline: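 This qHTS cytotoxicity screen treats human lymphoblastoid cells (LYMP1-003) with compounds for 40 hr and quantifies cellular ATP via luciferase luminescence.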
# [3] = Cell Viability - LYMP2-005 (AID 967)
# Outline: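 Human lymphoblastoid LYMP2-005 cells, 2,500 per well in complete medium, rested 5 h at 37C then compound-treated 24 h at 37C. Intracellular ATP read by CellTiter-Glo luminescence after 30 min at room temperature; AC50 from Hill-equation fits of concentration-response data.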
# [4] = Cell Viability - LYMP2-011 (AID 969); also: nearly all actives have a fitted effect of over 60% in size
# Outline: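 Acute toxicity is scored as a concentration-dependent drop in intracellular ATP of a human lymphoblastoid line after 24 hr treatment. Values are AC50s modeled with the Hill equation.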
# [5] = Cell Viability - LYMP2-013 (AID 970); also: nearly all actives have a fitted effect of over 55% in size
# Outline: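 Acute toxicity was measured in human lymphoblastoid cells (2500/well) exposed to compound titrations for 24 hr, with ATP luminescence (CellTiter-Glo) as read-out and AC50 fitted by Hill equation.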
# [6] = Cell Viability - LYMP2-017 (AID 972); also: nearly all actives have a fitted effect of over 55% in size
# Outline: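 Steps: plate 2500 lymphoblastoid cells per well; incubate 5 hr at 37 C; add compound across a concentration series and incubate 24 hr at 37 C; add CellTiter-Glo and read luminescence after 30 min at room temperature; fit Hill curves for AC50.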
# [7] = Cell Viability - LYMP2-019 (AID 973); also: nearly all actives have a fitted effect of over 55% in size
# Outline: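 Cells plated at 2500/well and allowed 5 hr at 37 C before compound addition. After 24 hr incubation, CellTiter-Glo reagent was added, plates sat 30 min at room temperature, and luminescence was recorded.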
# [8] = Cell Viability - LYMP2-021 (AID 974);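 also: compound exposure lasts 24 hours at 37 °C; nearly all actives have a fitted effect of over 55% in size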
# Outline: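 Concentration-response cytotoxicity in a human lymphoblastoid line: 24 hr treatment at 37 C in complete culture medium, tetraoctylammonium bromide as positive control, luminescent ATP quantitation as viability measure.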
# [9] = Cell Viability - LYMP2-023 (AID 975)
# Outline: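 Concentration-dependent drop in intracellular ATP measures acute cytotoxicity in a human lymphoblastoid line treated for 24 hours in complete culture medium. AC50 values are taken from Hill-equation fits of qHTS data.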
# [10] = Cell Viability - LYMP2-002 (AID 977)
# Outline: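 Luminescent ATP readout (CellTiter-Glo, 30 min room temperature) after 24 h compound exposure at 37 C of a human lymphoblastoid line, 2500 cells/well. AC50 values derived by standard Hill fitting of qHTS concentration-response data.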
# [11] = Cell Viability - LYMP2-016 (AID 984); also: nearly all actives have a fitted effect of over 55% in size
# Outline: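 Human lymphoblastoid LYMP2-016 cells, 2500 per well, treated with compounds for 24 h at 37 C. Viability read as intracellular ATP by CellTiter-Glo luminescence after 30 min at room temperature; AC50 from Hill fits of concentration-response.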
# [12] = Cell Viability - LYMP2-018 (AID 985);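 also: compound exposure lasted 24 hr at 37 °C; nearly all actives have a fitted effect of over 50% in size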
# Outline: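 Acute cytotoxicity is scored as a concentration-dependent drop in intracellular ATP after 24 hr exposure of the lymphoblastoid line in complete culture medium, measured by luciferase luminescence. Potency is expressed as AC50 from Hill modelling.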
# [13] = Cell Viability - LYMP2-020 (AID 986); also: nearly all actives have a fitted effect of over 55% in size
# Outline: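 Acute cytotoxicity in a human lymphoblastoid line is scored as a concentration-dependent fall in cellular ATP after 24 hr at 37 C in complete medium. The positive control is tetraoctylammonium bromide, and potency is given as Hill-fit AC50.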
# [14] = Cell Viability - LYMP2-022 (AID 987); also: nearly all actives have a fitted effect of over 55% in size
# Outline: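 Acute toxicity in a human lymphoblastoid line is scored as decreased intracellular ATP after 24 hr compound treatment at 37 C. ATP is measured by CellTiter-Glo luminescence; curves are fitted with the Hill equation to give AC50.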
# [15] = qHTS assay for small molecule antagonists of retinoid X receptor alpha signaling (AID 588546; active = well fitted inhibition curve with a large enough effect in the signal ratio, with a control signal flat, not every such curve was filed as active; the % refers to the signal ratio;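 also: cells stimulated with 9-cis-retinoic acid as agonist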); conditions: HEK293T RXRa-UAS-bla, beta-lactamase ratio, antagonist mode; measured here: W530 green channel, cytotoxicity proxy
# Outline: (§1)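 Beta-lactamase reporter inhibition, read as CCF4 fluorescence ratio (ex 405, em 460/530 nm) after 2 h at RT. HEK293T UAS-bla cells, 2500/well, were stimulated with 9-cis-RA at 500 or 100 nM final alongside test compound for 18 h at 37 C.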
# [16] = biological target: Retinoic acid receptor RXR-alpha (Homo sapiens) (UniProt P19793); assay: as above; conditions: HEK293T RXRa-UAS-bla, beta-lactamase ratio, antagonist mode
# Chain of Retinoic acid receptor RXR-alpha (Homo sapiens) (P19793 whole entry, looked up): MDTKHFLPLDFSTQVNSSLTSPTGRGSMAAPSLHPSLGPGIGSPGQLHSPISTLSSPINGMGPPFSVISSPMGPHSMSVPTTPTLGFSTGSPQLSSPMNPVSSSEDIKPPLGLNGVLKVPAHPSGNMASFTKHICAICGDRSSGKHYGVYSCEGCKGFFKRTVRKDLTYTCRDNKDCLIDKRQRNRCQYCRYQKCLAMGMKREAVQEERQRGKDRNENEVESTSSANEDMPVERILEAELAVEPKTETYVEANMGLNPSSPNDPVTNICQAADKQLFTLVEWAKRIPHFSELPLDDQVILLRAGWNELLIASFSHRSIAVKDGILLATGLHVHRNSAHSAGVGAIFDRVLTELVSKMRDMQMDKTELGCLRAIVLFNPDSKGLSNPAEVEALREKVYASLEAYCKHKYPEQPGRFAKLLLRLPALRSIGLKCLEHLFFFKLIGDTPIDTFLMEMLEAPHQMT
# Outline: as §1
# [17] = biological target: Thyroid hormone receptor beta (Homo sapiens) (UniProt P10828); assay: qHTS assay for small molecule antagonists of thyroid hormone receptor beta signaling (AID 588547; active = well fitted inhibition curve with a large enough effect in the signal ratio, with a control signal flat, not every such curve was filed as active; the % refers to the signal ratio;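 also: cells stimulated with 0.4 nM T3 agonist during compound exposure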); conditions: TR-UAS-bla HEK293, beta-lactamase ratio, antagonist mode, 18 h
# Chain of Thyroid hormone receptor beta (Homo sapiens) (P10828 whole entry, looked up): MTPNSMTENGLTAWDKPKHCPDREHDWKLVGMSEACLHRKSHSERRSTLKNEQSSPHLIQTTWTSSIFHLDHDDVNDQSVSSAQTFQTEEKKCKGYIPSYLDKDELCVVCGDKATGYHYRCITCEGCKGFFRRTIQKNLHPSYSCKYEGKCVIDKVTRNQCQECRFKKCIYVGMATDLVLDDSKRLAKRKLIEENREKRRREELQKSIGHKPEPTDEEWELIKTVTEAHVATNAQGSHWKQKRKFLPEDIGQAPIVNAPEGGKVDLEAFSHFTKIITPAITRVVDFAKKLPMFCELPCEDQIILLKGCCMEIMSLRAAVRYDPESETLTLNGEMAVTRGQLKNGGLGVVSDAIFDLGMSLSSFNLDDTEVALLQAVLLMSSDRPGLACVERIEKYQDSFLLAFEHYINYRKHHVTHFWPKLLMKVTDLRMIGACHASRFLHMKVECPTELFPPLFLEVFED
# Outline: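 TR-UAS-bla GripTite HEK293 cells in 2% charcoal/dextran FBS medium were preincubated 4 h at 37 C, given compound (0.59 nM to 92 uM) plus 0.4 nM T3 (final) for 18 h, then CCF4 for 2 h at RT; Hill fit gave IC50.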
# [18] = qHTS assay for small molecule disruptors of the mitochondrial membrane potential - 5 hr assay (AID 651755; calls by dose curve; also: nearly all actives have a fitted effect of over 40% in size)
# Outline: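 HepG2 cells, attached overnight at 37C, were exposed to compound or DMSO for 5 hr at 37C, 5% CO2. Mito-MPS dye was then added for 30 min, and fluorescence read at 490/535 nm (monomers) and 540/590 nm (aggregates).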
# [19] = qHTS assay for environmental chemicals that activate the Aryl hydrocarbon Receptor (AhR) signaling pathway (AID 651777); conditions: 1A2-DRE human hepatoma cells, luciferase, 24 h; activation: stronger effect = higher value; also: nearly all actives have a fitted effect of over 15% in size
# Outline: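 Measured luciferase activity, read 30 min after One-Glo addition at room temperature, from human hepatoma cells bearing a dioxin response element–CYP1A2 promoter reporter and exposed to compound for 24 hr at 37 C.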
# [20] = qHTS assay for small molecule disruptors of the mitochondrial membrane potential - 1 hr assay (AID 651754; calls by dose curve; also: nearly all actives have a fitted effect of over 35% in size)
# Outline: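 Steps: seed HepG2 cells and let attach overnight; pin-transfer compound or vehicle; incubate 1 hr at 37C; add Mito-MPS dye for 30 min; read two-channel fluorescence for monomer and aggregate forms.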
SMILES,"activity change, negative = cytotoxicity [1]",Potency [2],Potency [3],Potency [4],Potency [5],Potency [6],Potency [7],Potency [8],Potency [9],Potency [10],Potency [11],Potency [12],Potency [13],Potency [14],max response [15],max response [16],activity change % (negative = inhibition) [17],Potency [18],activation [19],Potency [20]
CCOP(=S)(OCC)Oc1ccc([N+](=O)[O-])cc1,-19.3% (inactive),inactive,inactive,inactive,inactive,inactive,inactive,inactive,inactive,inactive,inactive,inactive,inactive,inactive,14.9% and 8.35%,10.9% (inactive) and -20.1% (inactive),9.15% (inactive) and -8.55% (inactive),inactive,8.97% (inactive),
Cc1ccc(O)c(C)c1,3.22% (inactive),,inactive,inactive,inactive,inactive,inactive,inactive,inactive,inactive,inactive,inactive,inactive,inactive,-12.5% and -7.89% and -6.08%,0.533% (inactive) and 0.504% (inactive) and 10.6% (inactive),2.23% (inactive) and -13.2% (inactive) and -16.1% (inactive),inactive,-0.285% (inactive) and -2.95% (inactive) and -1.2% (inactive),inactive
CCCCCCCC(=O)Cl,5.37% (inactive),inactive,inactive,inactive,inactive,inactive,inactive,inactive,inactive,inactive,inactive,inactive,inactive,inactive,-7.27%,17.7% (inactive),11.9% (inactive),inactive,-0.601% (inactive),inactive
ClC(Cl)=C(Cl)Cl,-22.9% (inactive) and 3.64% (inactive),inactive,inactive,inactive,inactive,inactive,inactive,inactive,inactive,inactive,inactive,inactive,inactive,inactive,-6.82% and -0.572%,2.53% (inactive) and 3.68% (inactive),-10.3% (inactive) and -3.55% (inactive),inactive,-0.882% (inactive) and 0.706% (inactive),inactive
BrCCBr,-25.3% (inactive),inactive,inactive,inactive,inactive,inactive,inactive,inactive,inactive,inactive,inactive,inactive,inactive,inactive,-10.6% and -9.29%,9.69% (inactive) and -0.139% (inactive),-9.28% (inactive),inactive,-1.12% (inactive) and 0.568% (inactive),inactive
C[N+](C)(C)Cc1ccccc1,-12.6% (inactive),inactive,inactive,inactive,inactive,inactive,inactive,inactive,inactive,inactive,inactive,inactive,inactive,inactive,0.533% and -1.08%,9.55% (inactive) and -19% (inactive),-5.57% (inactive) and -5.51% (inactive),inactive,-0.332% (inactive) and -0.436% (inactive),inactive
O=C(Cl)C(Cl)(Cl)Cl,1.81% (inactive),inactive,inactive,inactive,inactive,inactive,inactive,inactive,inactive,inactive,inactive,inactive,inactive,inactive,2.3%,2.98% (inactive),-5.79% (inactive),inactive,0.0046% (inactive),inactive
ClC(Cl)(Cl)c1ccccc1,-19.1% (inactive) and -4.39% (inactive),inactive,inactive,inactive,inactive,inactive,inactive,inactive,inactive,inactive,inactive,inactive,inactive,inactive,-5.33% and -1.27%,9.82% (inactive) and 8.91% (inactive),-2.31% (inactive) and -2.68% (inactive),inactive,-0.334% (inactive) and -0.126% (inactive),inactive
